Luminol counter = counter-screen for Nox1 inhibitors: inhibitors of luminol chemiluminescence. HRP/luminol/H2O2 chemiluminescence counterscreen. inhibition, % at 6.7 µM. 16,000 compounds, 0.4% hits; further: reference of the scale not given here
NOTCH ag = agonists of NOTCH signaling | NOTCH signaling luciferase reporter cells, luminescence | activation, % at 2.5 µM | 15,000 compounds, 0.4% hits; in the data active means activation above about 2.2%
Nox1 inhibitor = inhibitors of human NADPH oxidase 1 (Nox1). Q9Y5S8. HT29 cells, luminol chemiluminescence ROS. inhibition, % at 6.7 µM. 16,000 compounds, 0.81% hits
TLR4-MyD88 inh = inhibitors of human TLR4-MyD88 binding | Cell-based TLR4-MyD88 binding inhibition assay | inhibition, % at 10 µM | Toll-like receptor 4 (Homo sapiens), O00206 | AID 811, 2007 | 16,000 compounds, 0.06% hits; in the data active means inhibition above about 45%
OPRK1 antag MB = antagonists of human kappa opioid receptor OPRK1, Maybridge library; Kappa-type opioid receptor (Homo sapiens), P41145; OPRK1 cells, antagonist mode, fluorescence readout; inhibition, % at 9 µM; 16,000 compounds, 0.4% hits; in the data active means inhibition above about 50%
Target sequence (P41145 whole entry, looked up): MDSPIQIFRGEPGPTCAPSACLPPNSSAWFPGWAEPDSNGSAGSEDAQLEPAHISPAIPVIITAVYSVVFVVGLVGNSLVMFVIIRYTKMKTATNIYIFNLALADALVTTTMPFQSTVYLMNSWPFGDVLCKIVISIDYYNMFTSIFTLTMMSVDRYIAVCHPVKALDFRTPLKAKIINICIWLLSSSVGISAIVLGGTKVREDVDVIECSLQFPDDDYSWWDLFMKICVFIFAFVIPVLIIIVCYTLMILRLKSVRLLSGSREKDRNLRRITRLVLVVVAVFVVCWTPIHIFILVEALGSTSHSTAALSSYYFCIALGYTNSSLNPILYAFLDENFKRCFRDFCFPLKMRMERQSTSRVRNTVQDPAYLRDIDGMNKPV
S1P1 ag = activates the human S1P1 receptor; Sphingosine 1-phosphate receptor 1 (Homo sapiens), P21453; S1P1 agonist cell-based reporter assay; activation, % at 4.5 µM; 16,000 compounds, 1.5% hits; in the data active means activation above about 80%
Numbers without * were called inactive; · = no result shown. Sampled rows, rich in hits. Any-hit rate of the full collection: about 3.7%. Unless noted, no stated cut-off is given here; in the data, active means inhibition above about 75%; inactive means the rest.

SMILES	Luminol counter	NOTCH ag	Nox1 inhibitor	TLR4-MyD88 inh	OPRK1 antag MB	S1P1 ag
COc1ccc(OC)c(S(=O)(=O)Nc2ccn[nH]2)c1	-7.4	0.0	10.4	4.3	-3.6	6.8
Cc1nn(-c2ccccc2)nc1CNC(=O)C1=Cc2ccccc2OC1	-2.2	2.3*	-3.8	3.2	4.4	-14.4
Cc1ccc(C(=O)NNc2ncnc3cc(C(C)(C)C)sc23)cc1	-2.3	-0.4	72.8	-2.3	-3.8	4.0
COc1ccc(C(=O)C=C(C)C)c(O)c1O	40.6	0.2	75.7*	-3.4	-21.1	6.0
CSc1nn2c(=O)c(Cc3ccccc3)nnc2s1	-0.6	-5.8	-30.5	-1.8	2.0	3.4
O=C(Nc1ccc(Cl)cc1Cl)c1cc([N+](=O)[O-])cc2c1-c1ccc([N+](=O)[O-])cc1C2=O	-2.2	0.2	100.7*	-3.9	52.7*	21.9
CC(C)(C)c1ccc(Oc2ccc(NC(=O)c3ccco3)cn2)cc1	-6.1	0.1	25.8	0.4	11.2	37.6
COc1ccc(NC(=O)c2nccnc2C(=O)O)c(N2CCOCC2)n1	1.5	-0.9	-20.4	17.6	4.2	-18.2
Nc1ccccc1Sc1ccc(Cl)cc1[N+](=O)[O-]	3.3	-0.9	-31.6	-4.0	16.5	35.7
O=c1[nH]c2ccsc2c(=O)n1CCO	12.6	-0.6	83.7*	5.1	7.0	-8.6
FC(F)(F)c1ccc(NC(=S)N2CCSCC2)c(Cl)c1	1.2	-4.9	7.3	-5.8	-4.1	-1.6
Cc1nn(C(=O)c2ccccc2)c(C)c1Oc1ccc(Cl)cc1	-0.6	3.9*	-41.3	11.9	-8.4	14.0
O=S(=O)(Nc1ccc(N2CCCCC2)cc1)c1cc(S(=O)(=O)c2ccccc2)cs1	15.8	-0.1	103.5*	-7.1	5.0	48.0
COc1ccc(CCN2C(=O)CCC(C(=O)O)C2c2cc(OC)c(OC)c(OC)c2)cc1OC (stereo unspecified)	2.8	-0.1	-47.6	8.2	-8.0	116.4*
CN(CCC#N)c1ccc(C=NCCCN=Cc2ccc(N(C)CCC#N)cc2)cc1	2.1	-0.4	-72.6	5.2	-10.8	101.3*
Cc1ccc(CSc2nnc(-c3cnccn3)s2)cc1	-0.3	-0.2	-46.0	7.8	-3.1	93.0*
O=[N+]([O-])c1cc(Br)cnc1Sc1n[nH]c(-c2ccccc2)n1	99.5*	-0.2	35.4	-5.8	21.9	6.7
O=C(Nc1ccc(Cl)cc1)Oc1ccc(-c2csnn2)cc1	101.7*	0.0	5.3	9.4	4.0	-1.0
C=C(C)c1ccccc(=O)c1O	-2.5	4.9*	-21.4	0.1	-12.3	-3.5
Cc1noc(C)c1C(=O)Nc1ccc(N2CCOCC2)nc1N1CCOCC1	3.5	-0.5	77.5*	-0.6	30.1	0.6
C/C(=N\O)c1ccc(OC(=O)c2ccc(Br)o2)cc1	-43.2	-5.7	-4.7	3.0	7.3	-6.9
CN(C)c1ccc(C2OCCN2C(=S)Nc2ccccc2F)cc1 (stereo unspecified)	-3.3	0.2	2.6	0.7	-2.9	-0.3
CCOC(=O)CCc1ccc2c(c1)NC(c1ccc([N+](=O)[O-])s1)O2 (stereo unspecified)	14.9	0.4	81.6*	-3.1	4.1	-7.6
O=S(=O)(c1ccc2c(c1)OCCO2)N1CCN(C(c2ccccc2)c2ccccc2)CC1	1.4	-0.1	-23.1	4.5	-7.3	7.9
CSC(=NCc1c(N(C)C)cccc1N(C)C)NS(=O)(=O)c1ccccc1	3.3	·	-42.1	5.2	2.7	94.8*
SMILES	Luminol counter	NOTCH ag	Nox1 inhibitor	TLR4-MyD88 inh	OPRK1 antag MB	S1P1 ag
O=C(Oc1ccc(-c2csnn2)cc1)c1ccc([N+](=O)[O-])o1	101.4*	-0.6	-40.0	0.0	11.5	5.2
CC(=O)NC(=O)/C(C#N)=C/Nc1ccccc1OC(F)(F)F	-1.0	-0.7	-32.0	-1.4	-5.7	-7.1
CC(=O)c1cc([N+](=O)[O-])c(N2CCOCC2)s1	3.4	-0.4	-47.1	5.5	16.7	-6.1
Fc1ccc(CSc2nnc(-c3ccncc3)s2)cc1	-6.1	-0.1	13.2	10.9	12.2	101.0*
COc1ccc(/C=C(\C#N)C(N)=S)cc1	7.8	-1.1	-55.7	14.1	0.5	108.8*
CCOC(=O)c1c(NC(=O)Nc2ccc(F)cc2)c2cc([N+](=O)[O-])ccc2n1C	-6.1	-0.5	-3.7	-10.4	-5.5	-6.6
C#Cc1cccc(NC(=O)c2sc3nc4c(c(-c5cccs5)c3c2N)CCCC4)c1	1.6	1.0	-13.7	-4.5	64.7*	21.0
Cc1nc(-c2cc(C#N)c(NCc3ccccc3)nc2C)cs1	2.5	0.0	-61.3	7.8	-40.1	84.6*
CCOC(=O)c1c(C)nc(C)c(C(=O)OCC)c1-c1ccc(O)c(OC)c1	18.7	0.1	28.1	6.9	17.7	2.9
COC(=O)c1cnn(-c2ccc(Cl)cc2)c1C=Nc1ccc(C)cc1	-39.7	0.3	-60.6	-5.4	2.6	-2.5
CCOC(=O)[C@@H](N)CCSC	-2.8	-0.3	14.6	0.3	51.8*	-1.0
Cc1onc(-c2ccccc2)c1NC(=O)Nc1ccc(-n2ccc(C(F)(F)F)n2)cc1	3.4	-0.5	-41.0	2.9	8.4	97.9*
COc1ccc(C(=O)CC(C(=O)c2ccccc2)c2ccccc2)cc1 (stereo unspecified)	-6.4	-0.3	-8.0	-10.1	20.1	102.2*
CCOC(=O)Cn1nnc(-c2ccc(C(C)(C)C)cc2)n1	-2.4	-0.3	-12.9	-7.8	0.8	-20.9
Cc1nc(-c2cc(C#N)c(SCCNS(=O)(=O)c3cccc(C(F)(F)F)c3)nc2C)cs1	3.3	-0.9	-25.6	-8.6	-4.5	-6.7
Cc1c(C(=O)COC(=O)c2ccc(Cl)cc2Cl)sc2ccc(Cl)cc12	-1.1	-0.1	-16.6	7.3	-6.4	-14.6
O=C1N[C@H]2OC(C(O)CO)[C@H](O)[C@H]2O1 (stereo partly specified)	1.2	·	-62.5	-1.9	-9.3	-21.2
C/C=C/C=N/NC(=O)N/N=C/C=C/C	-3.3	3.0*	5.3	-6.1	23.5	-10.4
Brc1csc(C2SCCS2)c1	-6.7	-1.0	-13.7	-3.1	5.9	-4.5
CCC(C)(C)OC(=O)c1cc([N+](=O)[O-])cc2c1-c1ccc([N+](=O)[O-])cc1C2=O	1.3	-0.1	54.3	-1.0	40.8	8.6
Cc1onc(-c2c(F)cccc2Cl)c1C(=O)Oc1ccccc1	1.6	0.5	-38.8	-7.4	1.6	95.4*
C[n+]1cccc(-c2n[nH]c(-c3ccccc3)n2)c1	3.4	·	-20.5	8.0	7.8	110.0*
COc1ccc(C(OCCS(=O)(=O)CCO)(c2ccccc2)c2ccc(OC)cc2)cc1	-3.4	-0.3	-37.9	0.7	5.6	-5.0
COC(=O)c1ccc([N+](=O)[O-])c(Oc2ccc(Cl)cc2Cl)c1	1.5	0.2	-51.8	-5.4	-11.2	71.2
CCOc1ccc(/C=N/NC(=S)Nc2ccc(S(=O)(=O)N3CCCCC3)cc2)cc1	-0.9	0.7	15.7	-3.9	-7.8	-20.4
CCOC(=O)c1c(C)nsc1N/N=C(\C#N)C(=O)c1ccc(Cl)cc1	24.5	·	73.8	-26.8	39.7	113.0*

From PubChem
